According to PubChem BioAssay (NCATS):
Results filed as inconclusive are left out. Calls of active or inactive are those of the source. Calls come from the whole dose curve; as a rule, active = well fitted cell-killing curve with a large enough effect; inconclusive = small, poorly fitted or top-dose-only effect; inactive = no such curve, though single readings can be large or run the other way.
Potency is the fitted concentration of half-maximal effect.

Experiment: qHTS of pediatric cancer cell lines to identify multiple opportunities for drug repurposing: Primary screen for A673 cells (AID 1347092); note: nearly all actives have a fitted effect of over 45% in size; for activity change, negative = cytotoxic: % is set by controls: 0 for no effect and ±100 for the full control effect
Conditions: A673 Ewing sarcoma viability, CellTiter-Glo ATP luminescence, 48 h; series mostly up to 46 µM; activity change, negative = cytotoxic: at the top concentration
Procedure, shortened: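 A673 cells (500-1,000 cells/well in growth media) were pre-incubated 5 h at 37 degrees C, then exposed to compounds for 48 h. Viability was read as CellTiter-Glo luminescence; concentration-response curves came directly from the primary screen.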
With `OC1(c2ccc(Cl)cc2)CCNCC1` the “activity change, negative = cytotoxic” value was -8% (inactive). For `CCCCCCCCCCCCCC[N+](C)(C)C`, the Potency was 2.11 µM (active). With `O=C(COCCOCCOCC(=O)Nc1c(I)cc(I)c(C(=O)O)c1I)Nc1c(I)cc(I)c(C(=O)O)c1I` the “activity change, negative = cytotoxic” value was 17.1% (inactive). With `CC[C@@]1(O)C(=O)OCc2c1cc1n(c2=O)Cc2c-1nc1ccccc1c2/C=N/OC(C)(C)C` the Potency was 0.0335 µM (active). In the case of `CCN(CC)CCOc1ccc(/C(=C(\Cl)c2ccccc2)c2ccccc2)cc1`, the Potency was 21.1 µM (active). In the case of `CC[N+]1(CC)CCC(=C(c2ccccc2)c2ccccc2)C1C` (stereo not drawn), the “activity change, negative = cytotoxic” value was -26.2% (inactive). With `NS(=O)(=O)c1cc(C(=O)NN2C[C@H]3[C@H]4CCC(C4)[C@H]3C2)ccc1Cl` the “activity change, negative = cytotoxic” value was 11.2% (inactive). In the case of `O=C1OC2(c3ccccc31)c1cc(I)c(O)c(I)c1Oc1c2cc(I)c(O)c1I`, the “activity change, negative = cytotoxic” value was -16.1% (inactive). In the case of `Nc1nnnn1-c1ccccc1`, the “activity change, negative = cytotoxic” value was -10.3% (inactive). For `CCCCCCCCCCCCCCCC[n+]1ccccc1`, the Potency was 1.68 µM (active). In the case of `C/C(=C1\CCOC(=O)S1)N(C=O)Cc1cnc(C)nc1N`, the “activity change, negative = cytotoxic” value was -2.55% (inactive). In the case of `COc1cc(C(=O)OC(COCCC(C)C)CN2CCOCC2)cc(OC)c1OC` (stereo not drawn), the “activity change, negative = cytotoxic” value was 5.49% (inactive). For `Cc1oc(=O)oc1COC(=O)[C@@H]1N2C(=O)[C@@H](NC(=O)[C@H](N)c3ccccc3)[C@H]2SC1(C)C`, the “activity change, negative = cytotoxic” value was -2.35% (inactive). With `O=C(O)C1CCC1` the “activity change, negative = cytotoxic” value was 7.58% (inactive). In the case of `CC(=O)OCC[N+](C)(C)C`, the “activity change, negative = cytotoxic” value was -0.556% (inactive). With `O=C1Cc2cc(Cl)ccc2N1` the “activity change, negative = cytotoxic” value was 11.3% (inactive). For `CCCCCCCCCCCCCCCCCCN(C)C`, the “activity change, negative = cytotoxic” value was 0.666% (inactive). For `CCCCOC(=O)CCCCCCCCC(=O)OCCCC`, the “activity change, negative = cytotoxic” value was -0.693% (inactive). For `CN1[C@@H]2CC[C@H]1CC(NC(=O)n1c(=O)[nH]c3ccccc31)C2` (stereo partly drawn), the “activity change, negative = cytotoxic” value was 5.95% (inactive). For `O=C(OCCN1CCOCC1)c1cccnc1Nc1cccc(C(F)(F)F)c1`, the “activity change, negative = cytotoxic” value was 3.71% (inactive). With `C/C(=N\O)[C@@H](C)NCC(C)(C)CN[C@H](C)/C(C)=N/O` the “activity change, negative = cytotoxic” value was 12.3% (inactive). For `O=C1CCCc2c(O)cccc21`, the “activity change, negative = cytotoxic” value was -0.929% (inactive). In the case of `Cc1nc(N)nc(N)c1-c1ccc(Cl)c(Cl)c1`, the Potency was 1.06 µM (active). For `NC(=O)NS(=O)(=O)c1ccc(Cl)cc1`, the “activity change, negative = cytotoxic” value was 3.33% (inactive). In the case of `CCC1=C[C@@H]2CN(C1)Cc1c([nH]c3ccccc13)[C@@](C(=O)OC)(c1cc3c(cc1OC)N(C)[C@H]1[C@@](O)(C(=O)OC)[C@H](OC(C)=O)[C@]4(CC)C=CCN5CC[C@]31[C@@H]54)C2`, the Potency was 0.0106 µM (active).

Experiment: qHTS of pediatric cancer cell lines to identify multiple opportunities for drug repurposing: Primary screen for SK-N-MC cells (AID 1347093);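 for activity change, negative = cytotoxic: plate controls were DMSO neutral control for no effect and bortezomib for full effect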
Conditions: SK-N-MC viability, CellTiter-Glo luminescence, 48 h; series mostly up to 46 µM; activity change, negative = cytotoxic: at the top concentration
Procedure, shortened: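 Metabolically active cells were quantified by ATP-dependent luminescence (CellTiter-Glo, 15 min at room temperature) following 48 h treatment. Cells had been plated at 500-1,000 per well and settled for 5 h beforehand.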
For `OC1(c2ccc(Cl)cc2)CCNCC1`, the “activity change, negative = cytotoxic” value was -13.6% (inactive). In the case of `Nc1nc(=O)n([C@@H]2O[C@H](CO)[C@@H](O)[C@@H]2F)cc1I`, the “activity change, negative = cytotoxic” value was 2.21% (inactive). In the case of `CCCCCCCCCCCCCC[N+](C)(C)C`, the Potency was 3.35 µM (active). With `CC1CCCCN1CCCOC(=O)c1ccc(OC2CCCCC2)cc1` (stereo not drawn) the “activity change, negative = cytotoxic” value was -16.8% (inactive). For `CCCCCCCCCCCCCCCCCCNC(=O)OC1CCN(C(=O)OC[C@H](COC(=O)N(Cc2cccc[n+]2CC)C(=O)c2ccccc2OC)OC)CC1`, the Potency was 8.41 µM (active). In the case of `CC[C@@]1(O)C(=O)OCc2c1cc1n(c2=O)Cc2c-1nc1ccccc1c2/C=N/OC(C)(C)C`, the Potency was 0.0211 µM (active). In the case of `CC[N+]1(CC)CCC(=C(c2ccccc2)c2ccccc2)C1C` (stereo not drawn), the Potency was 18.8 µM (active). In the case of `NS(=O)(=O)c1cc(C(=O)NN2C[C@H]3[C@H]4CCC(C4)[C@H]3C2)ccc1Cl`, the “activity change, negative = cytotoxic” value was 17.8% (inactive). With `CCCCCCCCCCCCCCCC[n+]1ccccc1` the Potency was 5.31 µM (active). With `C/C(=C1\CCOC(=O)S1)N(C=O)Cc1cnc(C)nc1N` the “activity change, negative = cytotoxic” value was -22.6% (inactive). In the case of `COc1cc(C(=O)OC(COCCC(C)C)CN2CCOCC2)cc(OC)c1OC` (stereo not drawn), the “activity change, negative = cytotoxic” value was 9.76% (inactive). For `Cc1oc(=O)oc1COC(=O)[C@@H]1N2C(=O)[C@@H](NC(=O)[C@H](N)c3ccccc3)[C@H]2SC1(C)C`, the “activity change, negative = cytotoxic” value was -8.8% (inactive). For `O=C(O)Cn1cnnn1`, the “activity change, negative = cytotoxic” value was -13.2% (inactive). For `O=C(O)C1CCC1`, the “activity change, negative = cytotoxic” value was -16.4% (inactive). With `O=C(O)c1ccc(OCCN2CCCCC2)cc1` the “activity change, negative = cytotoxic” value was -1.59% (inactive). With `CC(C)CCCC(C)NCCC(C)C` (stereo not drawn) the “activity change, negative = cytotoxic” value was -20.1% (inactive). For `Cc1ccc(C(=O)Oc2ccc(C(O)CNC(C)(C)C)cc2OC(=O)c2ccc(C)cc2)cc1` (stereo not drawn), the Potency was 0.001 µM (active). In the case of `O=C1Cc2cc(Cl)ccc2N1`, the “activity change, negative = cytotoxic” value was -4.44% (inactive). For `CCCCCCCCCCCCCCCCCCN(C)C`, the “activity change, negative = cytotoxic” value was -24.6% (inactive). In the case of `CCCCOC(=O)CCCCCCCCC(=O)OCCCC`, the “activity change, negative = cytotoxic” value was -17.6% (inactive). With `O=C(O)C(=O)Nc1cccc(-c2nn[nH]n2)c1` the “activity change, negative = cytotoxic” value was -29.9% (inactive). In the case of `CN1[C@@H]2CC[C@H]1CC(NC(=O)n1c(=O)[nH]c3ccccc31)C2` (stereo partly drawn), the “activity change, negative = cytotoxic” value was -7.56% (inactive). For `C/C(=N\O)[C@@H](C)NCC(C)(C)CN[C@H](C)/C(C)=N/O`, the “activity change, negative = cytotoxic” value was -7.93% (inactive). In the case of `O=C1CCCc2c(O)cccc21`, the “activity change, negative = cytotoxic” value was 3.65% (inactive). In the case of `Cc1nc(N)nc(N)c1-c1ccc(Cl)c(Cl)c1`, the Potency was 0.0335 µM (active). For `NC(=O)NS(=O)(=O)c1ccc(Cl)cc1`, the “activity change, negative = cytotoxic” value was 1.74% (inactive). For `CCC1=C[C@@H]2CN(C1)Cc1c([nH]c3ccccc13)[C@@](C(=O)OC)(c1cc3c(cc1OC)N(C)[C@H]1[C@@](O)(C(=O)OC)[C@H](OC(C)=O)[C@]4(CC)C=CCN5CC[C@]31[C@@H]54)C2`, the Potency was 0.0168 µM (active). For `CCCC(=O)O[C@]1(C(=O)CC)CC[C@H]2[C@@H]3CCC4=CC(=O)CC[C@]4(C)[C@H]3[C@@H](O)C[C@@]21C`, the Potency was 33.5 µM (active).
